The supplement of paper PMC13392028
In all, about 4,100 sequences were measured (“RBNS R-value (6-mer enrichment in protein-bound RNA vs input library)”: median about 0.99, highest 2% from about 1.4 on). The full list was thinned out, with the highest values kept by preference.

System: PfIESI-1 RRM domain (Plasmodium falciparum ortholog aa 875-1232, GST fusion)
Experiment: RBNS R-value (6-mer enrichment in protein-bound RNA vs input library) (ratio); higher = stronger binding preference; the methods of the paper give 50 / 100 / 500 nM protein instead
Method in brief: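 GST-tagged RNA-recognition-motif regions of IESI-1 orthologues from three Plasmodium species were expressed in E. coli and purified. Protein was incubated at room temperature with a random 40-mer in vitro transcribed RNA library, captured on glutathione magnetic agarose beads and washed three times. Bound RNA and the input library were reverse transcribed and sequenced on a MiSeq. R-value is each 6-mer's enrichment in bound RNA over input, from the Burge lab pipeline, one replicate.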

Row | Sequence | RBNS R-value (protein concentration: 250 nM) | RBNS R-value (protein concentration: 500 nM) | RBNS R-value (protein concentration: 1000 nM)
1 | GUAAUU | 0.943 | 0.984 | 0.95
2 | GCCAAA | 1.06 | 1.08 | 1.1
3 | UUGACG | 1.14 | 1.1 | 1.07
4 | GGAUAU | 0.937 | 0.921 | 0.959
5 | UGAGAA | 1.33 | 1.39 | 1.34
6 | GUAACA | 0.845 | 0.924 | 0.87
7 | UAACGC | 0.896 | 0.876 | 0.884
8 | AAUUUU | 0.989 | 1.08 | 1.03
9 | AGAUGA | 1.49 | 1.55 | 1.34
10 | ACUUAC | 0.815 | 0.767 | 0.76
11 | GGCUGG | 1.06 | 1 | 1.08
12 | GAUCGC | 0.972 | 0.958 | 0.975
13 | AGUAGA | 1.01 | 1.08 | 1.05
14 | GAACUG | 1.07 | 1.11 | 1.11
15 | UUGAUG | 2.95 | 3.14 | 2.32
16 | UAUGCC | 0.946 | 0.891 | 0.903
17 | GAAUUU | 1.14 | 1.19 | 1.13
18 | AUACUA | 0.816 | 0.825 | 0.779
19 | UCCCGA | 1.2 | 1.12 | 1.14
20 | CUUUGU | 0.825 | 0.805 | 0.863
21 | GAUGCA | 1.39 | 1.42 | 1.29

Row | Sequence | RBNS R-value (protein concentration: 250 nM) | RBNS R-value (protein concentration: 500 nM) | RBNS R-value (protein concentration: 1000 nM)
22 | CACCCC | 1.3 | 1.16 | 1.24
23 | ACACCA | 1.16 | 1.1 | 1.1
24 | UUCGCC | 1.06 | 0.992 | 1.03
25 | CGUGAG | 0.982 | 0.993 | 1.05
26 | UGAUGG | 2.48 | 2.56 | 1.9
27 | UAUGUG | 0.854 | 0.869 | 0.848
28 | UCUGAA | 0.982 | 1.05 | 1.03
29 | CACCCA | 1.42 | 1.26 | 1.31
30 | CCAUGA | 1.4 | 1.43 | 1.27
31 | AAUUCG | 0.99 | 1.06 | 1.02
32 | CAUGCC | 1.04 | 0.974 | 1.05
33 | CUCUCU | 0.881 | 0.796 | 0.867
34 | GAUGGU | 1.18 | 1.23 | 1.13
35 | ACUUGC | 1.02 | 0.979 | 1.01
36 | AUUCUU | 1.04 | 1.06 | 1.02
37 | CGAUCA | 0.917 | 0.906 | 0.977
38 | GCACGA | 1.08 | 1.09 | 1.1
39 | GCACCG | 1.14 | 1.09 | 1.14
40 | GAUUCU | 1.53 | 1.6 | 1.33
41 | GUGAUG | 2.02 | 2.17 | 1.72
42 | CAGUCU | 0.933 | 0.914 | 0.963

Row | Sequence | RBNS R-value (protein concentration: 250 nM) | RBNS R-value (protein concentration: 500 nM) | RBNS R-value (protein concentration: 1000 nM)
43 | CAUUAA | 0.748 | 0.797 | 0.751
44 | GUCUUC | 0.908 | 0.868 | 0.954
45 | CCGAGA | 1.59 | 1.4 | 1.41
46 | GAUUUU | 1.78 | 1.92 | 1.53
47 | CUUAGC | 0.907 | 0.84 | 0.885
48 | ACCGAG | 1.34 | 1.24 | 1.25
49 | CUGAUC | 1.29 | 1.27 | 1.2
50 | UAAAUA | 0.769 | 0.893 | 0.797
51 | AAAGGG | 1.07 | 1.12 | 1.12
52 | AACCCC | 1.11 | 1.05 | 1.08
53 | AGCGGC | 1.05 | 1.03 | 1.01
54 | AGCGUA | 0.911 | 0.94 | 0.898
55 | UAUGCG | 0.899 | 0.892 | 0.894
56 | UGGCUU | 1.01 | 0.984 | 0.967
57 | UAUGAC | 0.947 | 0.945 | 0.924
58 | AAUGCG | 0.939 | 0.968 | 0.95
59 | CAGAGA | 1.28 | 1.31 | 1.3
60 | CCCAGA | 1.39 | 1.32 | 1.3
61 | AGAUGG | 1.12 | 1.14 | 1.14
62 | CCUUGG | 1.13 | 1.03 | 1.12
